Laboratory results as given in the supplement of paper PMC10849652.
The full data set covers some 7,900 targets. This sample favours those with a hit. About 0.6% of all pairs of compound and target were hits. Unmarked numbers belong to inactive results.

Tests used:
Test in all cases: log2 fold change, soluble protein after heating vs DMSO (PISA); higher = thermal stabilisation; K562 cells, 10 uM, 30 min; active = over 0.2 and 3.5 SD of the protein, either way, in both replicates (recomputed)
[1] = compound: CS(=O)(=O)c1ccc(-c2cnc(N)c(C(=O)Nc3ccccc3)n2)cc1
Method in brief: (§1)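 Quantification of soluble protein used TMTpro 16plex LC-MS/MS, with channel sums equalised. Samples were the supernatant after 21,000xg for 90 min of pooled aliquots from K562 cells (2×10^6 cells/mL) treated with 10 μM compound for 30 min, heated for 3 min over 48°C-58°C, and extracted in PBS with 0.5% NP-40 at 4°C. Values, from duplicates, describe thermal stability against control samples on a log2 fold-change scale.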

[2] = compound: C[C@@H](Oc1cc(-c2cnn(C3CCNCC3)c2)cnc1N)c1c(Cl)ccc(F)c1Cl [crizotinib]
Method in brief: as §1

[3] = compound: C[C@@H]1COCCN1C2=NC(=NC(=C2)C3(CC3)S(=O)(=O)C)C4=C5C=CNC5=CC=C4
Method in brief: as §1

[4] = compound: C[C@H](C1=CC=C(C=C1)C(=O)NC2=C3C=CNC3=NC=C2)N
Method in brief: as §1

[5] = compound: C[C@H](Nc1ncnc2nc[nH]c12)c1cc2cccc(Cl)c2c(=O)n1-c1ccccc1 [duvelisib]
Method in brief: as §1

[6] = compound: Cc1cc(Nc2cc(CN3CCOCC3)c3nc(C)c(Cc4ccc(Cl)cc4F)n3n2)n[nH]1 [gandotinib]
Method in brief: as §1

[7] = compound: Cc1cc(Nc2cc(N3CCN(C)CC3)nc(Sc3ccc(NC(=O)C4CC4)cc3)n2)n[nH]1 [tozasertib]
Method in brief: as §1

[8] = compound: Cc1cc(SCc2sc(-c3ccc(C(F)(F)F)cc3)nc2C)ccc1OCC(=O)O
Method in brief: as §1

[9] = compound: Cc1ccc(-n2nc(C(C)(C)C)cc2NC(=O)Nc2ccc(OCCN3CCOCC3)c3ccccc23)cc1 [doramapimod]
Method in brief: as §1

[10] = compound: Cc1ccc(C(=O)N(CCCN)[C@@H](c2nc3cc(Cl)ccc3c(=O)n2Cc2ccccc2)C(C)C)cc1 [ispinesib]
Method in brief: as §1

Chain of UniProt P15291 (P15291 whole entry, looked up): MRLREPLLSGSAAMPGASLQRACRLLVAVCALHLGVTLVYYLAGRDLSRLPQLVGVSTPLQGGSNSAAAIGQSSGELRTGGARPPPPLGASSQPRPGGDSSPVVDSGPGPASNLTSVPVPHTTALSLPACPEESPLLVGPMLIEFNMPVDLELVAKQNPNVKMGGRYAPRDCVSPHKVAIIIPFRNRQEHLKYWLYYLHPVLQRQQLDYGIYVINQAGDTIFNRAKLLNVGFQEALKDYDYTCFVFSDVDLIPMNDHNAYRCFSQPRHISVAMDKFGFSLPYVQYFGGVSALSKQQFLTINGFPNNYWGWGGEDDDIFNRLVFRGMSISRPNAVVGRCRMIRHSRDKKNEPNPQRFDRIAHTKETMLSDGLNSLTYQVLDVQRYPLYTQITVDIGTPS
Chain of UniProt Q9UKV3 (Q9UKV3 whole entry, looked up): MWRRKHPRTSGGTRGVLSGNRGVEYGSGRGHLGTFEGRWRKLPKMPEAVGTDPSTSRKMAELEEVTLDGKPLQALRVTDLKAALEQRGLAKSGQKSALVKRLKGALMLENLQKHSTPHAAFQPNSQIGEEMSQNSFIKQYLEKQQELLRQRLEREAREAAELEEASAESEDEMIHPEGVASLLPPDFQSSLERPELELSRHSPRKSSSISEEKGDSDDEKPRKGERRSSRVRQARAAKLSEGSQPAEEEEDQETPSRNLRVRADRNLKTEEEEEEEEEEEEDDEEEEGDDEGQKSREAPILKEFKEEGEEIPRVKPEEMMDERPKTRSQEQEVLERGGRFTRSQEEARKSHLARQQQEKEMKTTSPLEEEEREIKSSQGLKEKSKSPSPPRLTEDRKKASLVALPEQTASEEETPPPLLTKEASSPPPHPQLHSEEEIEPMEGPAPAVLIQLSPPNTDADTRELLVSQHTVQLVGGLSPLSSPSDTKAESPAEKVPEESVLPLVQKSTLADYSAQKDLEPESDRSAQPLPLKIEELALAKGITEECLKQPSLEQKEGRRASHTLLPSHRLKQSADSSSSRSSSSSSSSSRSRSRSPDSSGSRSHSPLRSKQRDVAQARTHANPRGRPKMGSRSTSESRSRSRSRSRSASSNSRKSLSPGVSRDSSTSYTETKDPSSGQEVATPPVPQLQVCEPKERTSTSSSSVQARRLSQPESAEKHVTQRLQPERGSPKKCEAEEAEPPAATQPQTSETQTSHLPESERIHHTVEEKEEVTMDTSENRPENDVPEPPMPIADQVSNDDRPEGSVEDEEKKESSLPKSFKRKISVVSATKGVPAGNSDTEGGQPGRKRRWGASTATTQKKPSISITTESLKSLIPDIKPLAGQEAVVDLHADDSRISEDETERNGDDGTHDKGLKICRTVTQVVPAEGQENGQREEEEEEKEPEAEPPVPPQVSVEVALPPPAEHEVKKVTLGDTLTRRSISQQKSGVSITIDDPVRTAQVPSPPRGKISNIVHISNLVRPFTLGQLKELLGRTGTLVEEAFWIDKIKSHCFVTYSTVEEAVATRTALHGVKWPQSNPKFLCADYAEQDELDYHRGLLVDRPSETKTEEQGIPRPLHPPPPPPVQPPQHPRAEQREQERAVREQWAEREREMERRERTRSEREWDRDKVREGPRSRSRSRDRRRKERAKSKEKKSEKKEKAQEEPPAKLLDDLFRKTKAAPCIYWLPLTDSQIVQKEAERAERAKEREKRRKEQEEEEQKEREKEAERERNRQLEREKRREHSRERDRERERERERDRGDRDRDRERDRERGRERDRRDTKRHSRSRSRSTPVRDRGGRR
Chain of UniProt P31751 (P31751 whole entry, looked up): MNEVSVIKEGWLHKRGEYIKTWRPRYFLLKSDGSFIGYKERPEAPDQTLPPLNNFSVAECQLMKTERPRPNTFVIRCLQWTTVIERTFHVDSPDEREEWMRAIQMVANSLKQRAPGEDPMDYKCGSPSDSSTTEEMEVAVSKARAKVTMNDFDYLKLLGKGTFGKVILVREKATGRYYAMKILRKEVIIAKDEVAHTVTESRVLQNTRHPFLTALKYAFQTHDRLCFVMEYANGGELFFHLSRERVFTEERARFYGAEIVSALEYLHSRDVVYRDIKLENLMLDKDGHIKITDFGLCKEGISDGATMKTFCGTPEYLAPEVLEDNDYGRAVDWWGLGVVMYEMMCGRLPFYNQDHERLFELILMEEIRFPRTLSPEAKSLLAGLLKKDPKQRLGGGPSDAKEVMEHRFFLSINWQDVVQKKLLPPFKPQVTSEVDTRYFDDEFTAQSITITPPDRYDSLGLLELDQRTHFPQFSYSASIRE
Chain of UniProt Q13685 (Q13685 whole entry, looked up): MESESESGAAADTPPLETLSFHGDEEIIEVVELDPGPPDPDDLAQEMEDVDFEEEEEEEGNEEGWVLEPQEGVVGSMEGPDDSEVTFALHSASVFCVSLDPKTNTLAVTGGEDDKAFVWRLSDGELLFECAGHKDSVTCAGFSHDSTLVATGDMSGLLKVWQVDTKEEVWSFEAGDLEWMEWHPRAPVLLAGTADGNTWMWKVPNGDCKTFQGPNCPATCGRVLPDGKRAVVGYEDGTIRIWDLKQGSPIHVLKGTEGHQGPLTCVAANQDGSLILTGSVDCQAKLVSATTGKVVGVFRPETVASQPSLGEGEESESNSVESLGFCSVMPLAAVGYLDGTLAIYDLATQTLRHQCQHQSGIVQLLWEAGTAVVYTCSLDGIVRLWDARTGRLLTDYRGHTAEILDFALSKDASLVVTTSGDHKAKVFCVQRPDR
Chain of UniProt Q8N6H7 (Q8N6H7 whole entry, looked up): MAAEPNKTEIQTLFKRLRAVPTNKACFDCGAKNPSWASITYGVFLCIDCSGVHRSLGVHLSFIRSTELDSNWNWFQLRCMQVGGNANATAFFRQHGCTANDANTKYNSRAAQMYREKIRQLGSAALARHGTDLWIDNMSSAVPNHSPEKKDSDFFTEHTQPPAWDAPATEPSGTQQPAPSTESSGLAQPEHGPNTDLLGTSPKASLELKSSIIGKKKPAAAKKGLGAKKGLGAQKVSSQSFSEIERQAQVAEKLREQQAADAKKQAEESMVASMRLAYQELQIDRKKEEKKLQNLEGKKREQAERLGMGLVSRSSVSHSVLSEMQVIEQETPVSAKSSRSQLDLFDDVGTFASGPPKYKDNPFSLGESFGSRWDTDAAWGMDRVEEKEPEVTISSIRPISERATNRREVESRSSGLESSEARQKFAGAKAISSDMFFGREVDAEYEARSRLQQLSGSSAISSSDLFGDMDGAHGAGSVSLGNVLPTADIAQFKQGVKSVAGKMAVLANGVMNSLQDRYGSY
Chain of UniProt P40616 (P40616 whole entry, looked up): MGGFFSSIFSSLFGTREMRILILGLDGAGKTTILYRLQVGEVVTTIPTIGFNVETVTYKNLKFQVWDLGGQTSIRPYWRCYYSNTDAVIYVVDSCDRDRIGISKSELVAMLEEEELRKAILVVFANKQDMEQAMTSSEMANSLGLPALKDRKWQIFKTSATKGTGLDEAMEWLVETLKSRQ
Chain of UniProt P52895 (P52895 whole entry, looked up): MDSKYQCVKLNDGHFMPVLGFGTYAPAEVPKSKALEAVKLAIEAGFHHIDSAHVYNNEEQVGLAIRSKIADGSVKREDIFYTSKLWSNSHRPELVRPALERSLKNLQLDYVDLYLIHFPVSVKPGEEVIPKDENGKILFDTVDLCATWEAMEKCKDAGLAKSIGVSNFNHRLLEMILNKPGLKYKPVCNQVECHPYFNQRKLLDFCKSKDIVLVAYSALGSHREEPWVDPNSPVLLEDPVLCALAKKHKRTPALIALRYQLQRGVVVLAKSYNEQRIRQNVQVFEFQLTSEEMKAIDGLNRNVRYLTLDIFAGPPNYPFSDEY
Chain of UniProt Q9NX38 (Q9NX38 whole entry, looked up): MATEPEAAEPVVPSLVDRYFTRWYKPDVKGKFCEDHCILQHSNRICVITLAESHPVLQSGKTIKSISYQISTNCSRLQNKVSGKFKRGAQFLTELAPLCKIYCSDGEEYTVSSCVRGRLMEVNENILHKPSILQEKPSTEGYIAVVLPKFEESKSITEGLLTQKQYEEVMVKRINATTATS
Chain of UniProt P35611 (P35611 whole entry, looked up): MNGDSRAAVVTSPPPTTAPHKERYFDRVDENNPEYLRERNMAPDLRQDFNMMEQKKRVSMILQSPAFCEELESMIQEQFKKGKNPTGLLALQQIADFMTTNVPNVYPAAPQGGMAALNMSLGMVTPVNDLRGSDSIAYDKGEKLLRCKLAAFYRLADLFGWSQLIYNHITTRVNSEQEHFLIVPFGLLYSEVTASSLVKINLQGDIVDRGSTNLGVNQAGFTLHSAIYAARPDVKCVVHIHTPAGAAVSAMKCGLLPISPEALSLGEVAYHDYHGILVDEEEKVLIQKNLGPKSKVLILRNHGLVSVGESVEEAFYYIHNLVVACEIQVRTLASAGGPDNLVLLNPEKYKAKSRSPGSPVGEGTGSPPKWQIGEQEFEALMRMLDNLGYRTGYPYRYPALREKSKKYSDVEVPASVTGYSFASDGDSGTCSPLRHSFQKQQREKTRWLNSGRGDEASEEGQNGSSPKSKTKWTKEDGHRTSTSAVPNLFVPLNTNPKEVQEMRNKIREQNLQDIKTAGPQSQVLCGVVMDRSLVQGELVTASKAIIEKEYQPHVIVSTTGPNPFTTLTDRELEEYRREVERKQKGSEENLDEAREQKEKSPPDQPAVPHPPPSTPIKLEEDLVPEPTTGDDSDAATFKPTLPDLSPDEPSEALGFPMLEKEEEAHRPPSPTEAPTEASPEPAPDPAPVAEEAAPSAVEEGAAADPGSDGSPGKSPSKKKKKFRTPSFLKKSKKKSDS
Chain of UniProt P30043 (P30043 whole entry, looked up): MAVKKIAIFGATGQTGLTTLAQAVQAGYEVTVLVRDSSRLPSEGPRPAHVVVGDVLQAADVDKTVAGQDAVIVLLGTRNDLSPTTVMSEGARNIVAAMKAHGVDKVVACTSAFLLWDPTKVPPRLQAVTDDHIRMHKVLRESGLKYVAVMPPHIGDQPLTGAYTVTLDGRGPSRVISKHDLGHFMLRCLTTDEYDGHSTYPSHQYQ
Chain of UniProt Q8WUW1 (Q8WUW1 whole entry, looked up): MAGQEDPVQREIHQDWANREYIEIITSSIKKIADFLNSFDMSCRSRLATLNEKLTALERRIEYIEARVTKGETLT
Chain of UniProt O00244 (O00244 whole entry, looked up): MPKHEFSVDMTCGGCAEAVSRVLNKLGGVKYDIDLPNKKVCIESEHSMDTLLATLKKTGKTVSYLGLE

Target	log2 fold change [1]	log2 fold change [2]	log2 fold change [3]	log2 fold change [4]	log2 fold change [5]	log2 fold change [6]	log2 fold change [7]	log2 fold change [8]	log2 fold change [9]	log2 fold change [10]
ACAP2 (UniProt Q15057)	0.032	0.033	0.069	0.023	0.023	-0.07	0.026	0.047	-0.059	0.002
ALDH9A1 isoform 3 (UniProt P49189)	-0.002	-0.002	0.027	-0.042	0.015	0.063	-0.024	-0.002	-0.004	0.006
BLVRB (UniProt P30043)	0.04	-0.006	0.036	-0.081	0.016	-0.085	-0.011	0.002	-0.027	-0.012
BMP2K (UniProt Q9NSY1)	0.136	0.411 (active)	0	0.402 (active)	-0.078	0.319	0.318	-0.051	0.024	-0.017
BST2 (UniProt Q10589)	-0.023	0.066	0.006	-0.055	-0.004	-0.016	-0.009	-0.074	0.023	-0.078
B4GALT1 (UniProt P15291)	-0.007	-0.479 (active)	-0.031	-0.124	0.035	0.161	0.014	0.049	0.071	-0.066
ATP6AP1 (UniProt Q15904)	-0.006	-0.134	-0.161	0.146	-0.056	-0.03	0.028	0.055	0.045	-0.317 (active)
AAMP (UniProt Q13685)	0.027	0.115	-0.007	-0.006	0.022	-0.047	0.053	-0.03	-0.037	0.038
ABITRAM (UniProt Q9NX38)	0.055	0.012	0.1	-0.011	0.029	0.169	-0.012	0.079	0.006	0.108
ALG3 (UniProt Q92685)	-0.067	0.087	0.001	-0.077	0.057	-0.107	-0.019	0.049	0.006	-0.086
ACIN1 (UniProt Q9UKV3)	-0.011	-0.014	0.068	-0.12	0.005	0.01	-0.003	0.002	0.029	0.007
AGO1 (UniProt Q9UL18)	-0.071	-0.064	-0.007	0.006	-0.116	0.094	-0.153	0.002	-0.066	0.125
AHSA1 (UniProt O95433)	0.035	0.034	0.058	-0.026	0.027	-0.077	0.015	0.023	-0.029	-0.003
ACAD9 (UniProt Q9H845)	0.01	0.035	0.021	-0.061	0.048	-0.03	-0.016	-0.052	-0.002	0.059
ATOX1 (UniProt O00244)	-0.051	-0.057	0.235	-0.269	0.144	0.068	0.038	-0.071	0.051	0.212
ABCC5 (UniProt O15440)	0.045	-0.011	0.031	0.088	0.037	-0.05	-0.023	-0.011	-0.023	-0.071
BCAP29 isoform 2 (UniProt Q9UHQ4)	-0.015	-0.028	0.061	-0.005	-0.006	0.037	-0.019	-0.079	-0.024	-0.245 (active)
BRK1 isoform 2 (UniProt Q8WUW1)	-0.004	0.029	0.11	-0.276	0.086	-0.024	-0.047	-0.035	-0.041	0.18
AUP1 (UniProt Q9Y679)	-0.032	-0.123	0.071	-0.015	-0.05	-0.181	-0.012	0.06	-0.033	-0.41 (active)
BZW1 isoform 3 (UniProt Q7L1Q6)	0.007	-0.426	0.007	0.051	-0.03	-0.189	0.054	0.181	-0.008	-0.209
ARFGAP2 (UniProt Q8N6H7)	-0.04	0.042	0.062	0.007	0.033	-0.101	0.026	0.066	-0.009	0.039
ATP5IF1 (UniProt Q9UII2)	0.004	0.058	-0.006	0.018	-0.035	-0.056	-0.079	-0.082	-0.015	-0.019
ARPP19 (UniProt P56211)	-0.017	0.059	0.006	-0.106	-0.082	0.019	-0.031	-0.106	-0.037	0.048
ATP1B3 (UniProt P54709)	0.053	0.111	0.027	-0.152	0.028	-0.013	-0.019	-0.04	-0.042	0.165
ARL1 (UniProt P40616)	0.01	-0.073	0.094	-0.092	-0.004	-0.111	0.028	0.031	0.018	-0.064
ARFGAP1 (UniProt Q8N6T3)	0.009	0.094	0.048	-0.016	-0.011	-0.038	0.138	0.047	-0.13	0.008
ADD1 isoform 3 (UniProt P35611)	0.018	0.005	-0.011	-0.109	0.011	-0.054	-0.008	-0.015	0.001	0.045
ATP6V0A2 (UniProt Q9Y487)	-0.002	-0.197	-0.048	0.07	-0.062	-0.006	0.014	0.064	0.09	-0.18
AKR1C2 (UniProt P52895)	0.005	-0.029	-0.159	0.219	-0.076	0.089	-0.045	0.098	-0.036	0.077
AKT2 (UniProt P31751)	0.035	-0.18	-0.211	0.051	0.039	-0.233	-0.075	0.113	0.015	-0.083
